PubChem BioAssay AID1508625 (Wald Lab, School of Medicine, Case Western Reserve …, 2021)

Assay: enhancers of NK cell killing of ovarian tumor cells, primary screen, imaging, OVCAR3, primary NK cells, calcein-AM imaging (AID 1508625);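 note: compound given to NK cells 16 h before adding targets at 1.5 to 1 ratio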
Conditions: OVCAR3 lysis by primary NK cells, at 5 µM; z-score: measured here: robust Z-score, single-point normalisation

Work on Cc1ccc(NCc2cccnc2)cc1 yielded a corrected activity, negative = more killing of -1.25% and a z-score of -0.529.
For CC(=O)Oc1ccc(-c2nc3ccc(OC(C)=O)cc3c(=O)o2)cc1, the corrected activity, negative = more killing was -3.33% and the z-score was -1.44.
CC(C)C(NC(=O)C12CC3CC(CC(C3)C1)C2)C(=O)NC1=NCCS1 (stereo not given) gave a corrected activity, negative = more killing of 1.64% and a z-score of 0.711.
CCCCOc1ccccc1C1NC(=O)NC(C)=C1C(=O)OCC(F)(F)F (stereo not given) showed a corrected activity, negative = more killing of -3.61% and a z-score of -1.36.
With CCOc1ccc(NS(=O)(=O)c2ccc3[nH]cc(C(=O)NCC4CCCO4)c(=O)c3c2)cc1 (stereo not given) the corrected activity, negative = more killing was -2.15% and the z-score was -0.527.
CC1CCC2C(=O)N(c3ccc(N4CC5(C)CC4CC(C)(C)C5)c([N+](=O)[O-])c3)C(=O)C2C1 (stereo not given) showed a corrected activity, negative = more killing of -1.82% and a z-score of -0.661.
With O=C(Nc1ccc(Br)cc1)c1ccc(Cl)c(S(=O)(=O)N2CCCCCC2)c1 the corrected activity, negative = more killing was -9.39% and the z-score was -2.91.
O=C(NN=Cc1ccc(O)cc1)c1cc(-c2ccc3ccccc3c2)n[nH]1 showed a corrected activity, negative = more killing of 0.541% and a z-score of 0.236.
CCCCNC(=O)c1cc(Nc2ccc(CC)cc2)nc2ccccc12 gave a corrected activity, negative = more killing of -8.29% and a z-score of -2.03.
Work on COc1cccc(-c2nnc(-c3ccc([N+](=O)[O-])cc3)o2)c1 yielded a corrected activity, negative = more killing of 1.18% and a z-score of 0.417.
Cc1ccc(OCCN2CCNCC2)c(Br)c1 showed a corrected activity, negative = more killing of -2.45% and a z-score of -1.36.
For Cc1c(NC(=O)CCCCCN2C(=O)c3ccccc3C2=O)c(=O)n(-c2ccccc2)n1C, the corrected activity, negative = more killing was -6.57% and the z-score was -2.47.
Cn1c2ccccc2c(=Nc2ccc(Br)cc2)c2ccccc21 gave a corrected activity, negative = more killing of -4.16% and a z-score of -1.48.
Compound Cc1ccc(S(=O)(=O)n2nnc3ccccc32)c(C)c1C has a corrected activity, negative = more killing of -4.06% and a z-score of -1.51.
CN1C(=O)c2ccccc2C(C(=O)Nc2ccc3c(c2)OCCO3)C1c1cccs1 (stereo not given) gave a corrected activity, negative = more killing of -7.21% and a z-score of -1.79.
